Entries with a potency or affinity are not part of this list. Calls of active or inactive are those of the source. No rule for the calls is given here.
target: Peroxisome proliferator-activated receptor gamma (Homo sapiens) (UniProt P37231); experiment: PPARg transcriptional activation, reporter cells – cell-based, luminescence, assay provider, dose response (AID 504447); settings: luciferase luminescence, partial agonism; series mostly up to 5 µM
Sequence (P37231 whole entry, looked up): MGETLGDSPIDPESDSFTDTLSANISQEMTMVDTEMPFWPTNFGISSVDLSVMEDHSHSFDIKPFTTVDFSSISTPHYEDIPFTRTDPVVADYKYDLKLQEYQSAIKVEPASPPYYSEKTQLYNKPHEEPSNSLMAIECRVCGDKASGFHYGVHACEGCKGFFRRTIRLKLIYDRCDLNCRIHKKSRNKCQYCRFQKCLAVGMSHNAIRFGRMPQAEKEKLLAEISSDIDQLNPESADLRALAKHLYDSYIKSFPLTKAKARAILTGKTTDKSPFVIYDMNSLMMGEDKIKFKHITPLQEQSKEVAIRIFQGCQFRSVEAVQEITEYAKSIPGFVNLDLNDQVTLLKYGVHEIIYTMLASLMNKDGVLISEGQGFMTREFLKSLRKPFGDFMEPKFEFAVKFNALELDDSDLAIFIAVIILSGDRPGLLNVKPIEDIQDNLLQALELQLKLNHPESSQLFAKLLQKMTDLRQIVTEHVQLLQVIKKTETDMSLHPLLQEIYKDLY

outcome, inactive:
COc1ccc(S(=O)(=O)N2CCCCC2)cc1NC(=O)C1CSC2(C)CCC(=O)N12 (configuration not stated), O=C1CC(N2CCN(Cc3ccc4c(c3)OCO4)CC2)C(=O)N1Cc1ccc(N2CCCC2=O)cc1 (configuration not stated), Cc1c(-n2cc(C(=O)c3cc(F)ccc3O)cc(C#N)c2=O)c(=O)n(-c2ccccc2)n1C, S=C(NCCc1ccccc1)N1CCn2cccc2C1c1ccncc1 (configuration not stated), COc1ccc(C=NNS(=O)(=O)c2ccc(F)cc2)cc1COc1cc(F)ccc1[N+](=O)[O-], COCCn1cnc2c1c(=O)n(Cc1cc(C(C)=O)ccc1OC)c(=O)n2Cc1ccccc1, Cc1ccc2nc(N3C(=O)C(O)=C(C(=O)c4ccco4)C3c3ccc(O)cc3)sc2c1 (configuration not stated)
